# Only some compounds are listed: those with a hit (about 2.1% of all), similar ones and a draw of the others.
# Abeta yeast res: restores growth of yeast expressing A-beta42 peptide. Potency, µM (top dose mostly 46.1 µM), hits mostly activators. yeast expressing A-beta42, growth rescue, OD600, 48 h; response scale: 0% DMSO, 100% iron-clioquinol control. 410,000 compounds, 0.063% hits; also: nearly all actives have a fitted effect of over 55% in size
#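 Yeast growth medium received pinned compounds, then yeast cells expressing toxic A-beta were added; plates incubated at 30 C for 48 hr. Growth read as absorbance at 600 nm, normalized to DMSO and equimolar FeCl3 plus clioquinol controls.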
# FUS yeast rescue: FUS proteinopathy suppression in yeast. AID 1347120. Potency, µM (titrated, usually from 76.6 µM), hits mostly activators. 390,000 compounds, 0.24% hits. S. cerevisiae FUS-expressing, growth rescue, OD600, 24 h;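 also: plate controls were DMSO vehicle for no effect and reference control for full effect; nearly all actives have a fitted effect of over 55% in size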
#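 Yeast expressing FUS under galactose induction, OD 0.005 in 2% galactose medium; compounds in a dilution series, 24 h at 30C. Growth rescue by absorbance at 600 nm; CP55940 positive control, DMSO negative.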
# TDP43 rescue: rescues yeast growth from TDP-43 toxicity; TDP-43 expressing yeast growth rescue, BacTiter-Glo, 24 h; Potency, µM (series often up to 46.1 µM), for inactives: at the top dose growth rescue (activation), usual class: activators; 410,000 compounds, 1.8% hits; also: % of control where 0% means no effect; nearly all actives have a fitted effect of over 50% in size
#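 Yeast cells expressing TDP-43 under galactose induction are exposed to compounds for 24 hr at 30 deg C. BacTiter-Glo luminescence measures growth, so protective compounds score as activators.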
# aSyn yeast inh: rescues yeast growth from alpha-synuclein toxicity | Yeast expressing alpha-synuclein, growth rescue, BacTiter-Glo, 24 h | 370,000 compounds, 0.14% hits | Potency, µM (highest dose often 46.1 µM), for inactives: at the highest dose growth rescue (activation), hits mostly activators; also: % of control where 0% means no effect; nearly all actives have a fitted effect of over 65% in size
#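 Rescue of yeast growth: cells expressing toxic alpha-synuclein, induced in galactose at OD600 0.02, incubated with compound 24 h at 30 C. ATP luminescence quantified growth; inhibitors of toxicity appear as activators.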
# An asterisk follows results filed as active; i = inactive; ? = inconclusive; nt = no result shown; [ ] = another dose, or the depositor's remark. Calls follow the shape of the dose curve; as a rule, active = well fitted curve in the direction sought with a large enough effect; inconclusive = small, poorly fitted or top-dose-only effect, or another doubt; inactive = no such curve, though single readings can be large; an effect the other way counts as inactive or inconclusive. Potency is read from the fitted curve at half-maximal effect.
SMILES,Abeta yeast res,FUS yeast rescue,TDP43 rescue,aSyn yeast inh
Cc1ccc(NC(=O)c2ccc(NC(=O)N3CCSc4ncccc43)cc2)c(Cl)c1,i,i,12%,nt
COc1ccc(CNC(=O)CSc2ncc(S(=O)(=O)c3ccc(C)c(Cl)c3)c(=O)[nH]2)cc1,i,?,20%,-4%
O=C(O)c1ccc(CN2C(=O)CSC2=S)cc1,i,i,18µM*,13µM*
CCCCCCCCN1C(=O)[C@@H](CC(=O)N2CCN(C(=O)C3CC3)CC2)C[C@@]2(C(=O)OC)C1=C[C@H](C(C)C)O[C@@H]2C1CC1,nt,28µM*,nt,nt
Cc1cc(OCc2cccc(S(=O)(=O)N3CCOCC3)c2)ccc1Cl,i,i,35µM*,0%
O=C(Cc1ccc(Cl)cc1)NCC(c1cccs1)S(=O)(=O)c1ccc(F)cc1 (stereo not given),i,?,35µM*,nt
O=C(Nc1ccccc1)c1cccc(S(=O)(=O)Nc2cccc(F)c2)c1,i,i,0%,nt
Cc1ccc(S(=O)(=O)NCCCc2ccc3c(c2)[C@]2(CCC[C@@H](OCc4ccccc4)[C@@H]2NC(=O)CCc2ccccc2)C(=O)N3Cc2ccccc2)cc1,nt,i,nt,nt
O=C(Cc1ccccc1)Nc1cccc(N2C(=O)C=CC2=O)c1,i,nt,6.3µM*,2%
O=C(CCl)c1ccc2c(c1)CCCC2,nt,nt,nt,-26%
CC(C)Cn1c(-c2csc3ccccc23)n[nH]c1=S,i,nt,0%,8%
COc1ccc(/C=C/c2nc3ccccc3n2Cc2ccccc2OC)cc1,i,i,?,-12%
COc1cc(/C=C/C(=O)c2ccccc2)cc(OC)c1OC,nt,i,nt,nt
Cc1ccc(CSc2ccc3nnc(-c4ccccn4)n3n2)cc1,i,i,20µM*,-1%
Clc1ccc(CSc2nnc(-c3ccncc3)o2)cc1,i,i,6.3µM*,nt
O=c1ccn(Cc2ccccc2)c(SCc2ccccc2)n1,i,nt,8%,-1%
Cc1cccc(Cn2cc(C(=O)c3ccccc3)c(=O)c3cc4c(cc32)OCO4)c1,i,i,35µM*,nt
O=C(CN1CCC(Cc2ccccc2)CC1)Nc1ccc2c(c1)OCCO2,i,i,3%,0%
COc1ccc(-n2cc(-c3ccccc3)[nH]c2=S)c(OC)c1,i,i,5%,1%
O=S(=O)(Nc1ccc(F)c(Cl)c1)c1ccc(Br)s1,i,i,?,nt
Cc1ccc(C(=O)NCc2ccc(N(C)C)cc2)cc1NC(=O)c1nsc2ccccc12,i,?,14%,nt
O=c1oc2ccc(Br)cc2cc1-c1nc2ccccc2o1,i,i,-13%,0%
Cc1cccn2c(=O)c(/C=C(\C#N)C(N)=O)c(N3CCN(c4cccc(Cl)c4)CC3)nc12,i,?,25µM*,-4%
N/C(Cc1cccc2ccccc12)=N\OC(=O)COc1ccccc1,i,nt,22µM*,-24%
CN(C)S(=O)(=O)N(CC(=O)NCCSCc1cccc(Cl)c1)c1ccccc1,i,?,?,nt
SMILES,Abeta yeast res,FUS yeast rescue,TDP43 rescue,aSyn yeast inh
O=C(c1ccc(F)cc1Cl)N(Cc1ccccn1)CC1CCCO1 (stereo not given),nt,i,nt,nt
S=C(NCc1ccccc1)N1CCc2ccccc2C1,i,i,11µM*,3%
O=c1cc(CSc2ccc(Cl)cc2)nc(-c2ccccn2)[nH]1,?,i,?,10µM*
Cc1ccc(NC(=O)CSc2nnc(-c3ccco3)c(-c3ccco3)n2)cc1,i,?,-3%,8%
CCCNC(=O)NC(=O)CSc1cccc(C(F)(F)F)c1,i,i,18µM*,4%
COc1ccc(C(C)NC(=O)CN(c2cc(OC)ccc2OC)S(=O)(=O)c2ccccc2)cc1 (stereo not given),i,?,-3%,nt
Cc1c(CCNC(=O)Cc2ccccc2)sc2nc(-c3ccc(F)cc3)nn12,i,i,10µM*,nt
Cc1ccc(Cl)cc1NC(=O)c1sc2nc(-c3ccccc3)cn2c1C,i,i,5%,nt
CCn1c(COc2cccc(C)c2)nnc1SCC(=O)Nc1cccc(C(=O)OC)c1,i,i,20µM*,6%
COc1ccc2[nH]c3c(=O)n(CCCCC(=O)N4CCCC4)c(=S)[nH]c3c2c1,i,40µM*,-13%,0%
NC(=O)[C@@H]1CC2(CC(c3cccc(NC(=O)COc4ccc(Cl)cc4)c3)=NO2)CN1C(=O)c1ccccc1 (stereo not given in full),i,i,5%,10%
Clc1ccc(N2COC3c4cccc5cccc(c45)C32)cc1 (stereo not given),i,i,10µM*,13%
CCOC(=O)c1c(C)[nH]c(C(=O)OC(C(=O)N(C)C)c2ccccc2)c1C (stereo not given),nt,nt,nt,-1%
O=C(Nc1ccc(F)cc1F)Nc1csc2ccccc12,i,i,11µM*,-23%
CC(C)CCNC(=O)CN1C(=O)COc2ccc(S(=O)(=O)N3CCOCC3)cc21,i,i,-6%,nt
COc1ccc2c(c1)C(=NO)c1cc(OC)ccc1-2,i,i,11µM*,-5%
c1ccc(CSC2=NNC(c3ccccn3)S2)cc1 (stereo not given),i,i,-4%,5.6µM*
Cc1ccc(-c2cc(C(=O)NC3=NCCS3)c3ccccc3n2)cc1C,i,?,?,-35%
O=C(NC(=S)Nc1ccc(Br)cc1)C1CCCCC1,?,i,21%,0%
CCCCCCN1C[C@H](n2cc(COC(=O)c3ccccc3)nn2)[C@@H](O)C[C@@H]1c1ccccc1,i,i,30%,11%
COc1cccc(C(=O)Nc2ccc(-n3nncc3-c3ccccc3)cc2)c1,i,?,35µM*,nt
COc1ccc(-c2ccc(CN3C(C(C)C)C(=O)N(Cc4cn(CCC5OCCO5)nn4)CCS3(=O)=O)cc2)cc1 (stereo not given),i,?,35µM*,6%
COc1ccc(C2CC(=O)N(CC(=O)Nc3ccc(C(C)=O)cc3)c3ccccc3S2)cc1OC (stereo not given),i,i,10%,-2%
Cc1ccc(S(=O)(=O)N(CC(=O)NCCc2ccc(Cl)cc2)c2ccccc2C)cc1,i,?,4%,nt
O=C(C[n+]1cccc(Br)c1)c1ccc2c(c1)CCCC2,nt,nt,nt,3%
SMILES,Abeta yeast res,FUS yeast rescue,TDP43 rescue,aSyn yeast inh
CCCS(=O)(=O)c1ncc(Cl)c(C(=O)Nc2sc3c(c2C(=O)NCC)CCCC3)n1,nt,nt,nt,-1%
CN(C(=O)c1ccc2c(c1)N(Cc1ccccc1F)C(=O)c1ccccc1S2(=O)=O)C1CCCCC1,i,10µM*,-4%,nt
COc1cccc(-n2c(=O)c3c(C)c(C)sc3n(Cc3ccccc3C#N)c2=O)c1,i,i,18%,nt
CCOC(=O)c1c(S(=O)(=O)N2CCC(C(=O)N3CCN(c4cc(C)ccc4C)CC3)CC2)c(C)n(C)c1C,i,?,12%,nt
Cc1ccc(C)c(N2CCN(C(=O)CN3CCSc4ccccc43)CC2)c1,?,i,25µM*,?
O=C(NNC(=S)NC(=O)c1ccccc1)c1cccc([N+](=O)[O-])c1,?,i,27%,-2%
